Results from PubChem BioAssay AID651742 (Broad Institute, 2012).
Screen size: about 5,600 compounds; about 780 (14%) were called active. Roughly 3% stayed inconclusive and do not appear here. Only a sample is shown. Unmarked numbers belong to inactive results.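 How the source made its calls: active means mean signal decrease across replicates above about 35% based on untreated-well scatter, with enough replicates individually passing (limit read from the data); inconclusive means no rule stated though some were filed; inactive means the rest.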

Assay: cytotoxicity in mouse NIH/3T3 fibroblasts, confirmation, cytotoxicity control for T. cruzi proliferation inhibitor project, cell-based, cherry-pick, single point (AID 651742);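 further: 0% = median of neutral control wells and 100% = median of positive control wells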
Settings: NIH/3T3 viability, CellTiter-Glo ATP luminescence, 90 h; at 8.35 µM; hits give high values

Compound | cytotoxicity (signal decrease)
COc1ccc(S(=O)(=O)Nc2ccc3c(c2)C(=O)N([C@H](C)CO)C[C@H](C)[C@H](CN(C)Cc2ccc(C(F)(F)F)cc2)O3)cc1 | 29%
COc1cccc(S(=O)(=O)Nc2ccc3c(c2)[C@H]2C[C@H](CC(=O)NCc4ccc(Cl)cc4)O[C@H](CO)[C@H]2O3)c1 | -23.8%
C[C@@H]1CN([C@@H](C)CO)C(=O)c2cc(NC(=O)Nc3cccc4ccccc34)ccc2O[C@H]1CN(C)Cc1ccc(Cl)c(Cl)c1 | 35.5% (active)
COc1ccc(NC(=O)N(C)C[C@@H]2OCCCC[C@@H](C)Oc3ccc(NS(=O)(=O)c4ccc(Cl)cc4)cc3C(=O)N([C@H](C)CO)C[C@H]2C)cc1 | -38.7%
C[C@H](CO)N1C[C@H](C)[C@H](CN(C)Cc2ccncc2)Oc2cc(-c3ccncc3)ccc2S1(=O)=O | 19.9%
C[C@H](CO)N1C[C@H](C)[C@H](CN(C)Cc2ccc(C(F)(F)F)cc2)Oc2ccc(NS(=O)(=O)c3ccc(Cl)cc3)cc2C1=O | 8.98%
CC(C)NC(=O)Nc1ccc2c(c1)C(=O)N([C@H](C)CO)C[C@H](C)[C@H](CN(C)C(=O)Nc1ccc(C(F)(F)F)cc1)OCCCC[C@@H](C)O2 | -9.66%
COc1ccccc1C#Cc1ccc([C@@H]2[C@H](CO)N3CCCCN(C(=O)C4CCCC4)C[C@@H]23)cc1 | 53.5% (active)
CC(C)(O)C#Cc1ccc([C@@H]2[C@H](CO)N3CCCCN(C(=O)c4cccc(F)c4)C[C@@H]23)cc1 | -14.5%
N#C[C@@H]1[C@H](c2ccc(C#Cc3cccc(F)c3)cc2)[C@@H](CO)N1C(=O)C1CCCC1 | -6.1%
OC[C@@H]1Nc2ccc(-c3cccc(F)c3)cc2[C@H]2[C@@H]1CCN2Cc1ccncc1 | 9.48%
O=C(NCC1CCCCC1)[C@H]1[C@H](CO)[C@H]2Cn3c(cccc3=O)[C@H]2N1C(=O)CC1CC1 | 0.341%
CC(C)CC#Cc1ccc2c(c1)O[C@H](CN(C)Cc1cccnc1)[C@H](C)CN([C@@H](C)CO)S2(=O)=O | 65.8% (active)
C[C@H](CO)N1C[C@H](C)[C@@H](CN(C)C(=O)Nc2cc(F)ccc2F)Oc2cc(C#CC3CC3)ccc2S1(=O)=O | -4.87%
C[C@@H]1CN([C@@H](C)CO)S(=O)(=O)c2ccc(C#CCC3CCCC3)cc2O[C@H]1CN(C)C(=O)CC1CC1 | 15%
CC(C)NC(=O)N1[C@H](C#N)[C@H](c2ccc(C#CC3CCCCC3)cc2)[C@H]1CO | -28%
C[C@@H]1CN([C@@H](C)CO)C(=O)c2cc(C#CC3CCCCC3)cnc2O[C@H]1CN(C)S(=O)(=O)c1ccccc1 | 17.3%
Cc1ccc(S(=O)(=O)N(C)C[C@H]2OCCCC[C@H](C)Oc3ccc(NC(=O)Cc4ccccc4)cc3C(=O)N([C@@H](C)CO)C[C@@H]2C)cc1 | -1.37%
C[C@@H]1CN([C@H](C)CO)C(=O)Cc2cc(NC(=O)Cc3ccccc3)ccc2O[C@H]1CN(C)Cc1ccc(Oc2ccccc2)cc1 | 1.79%

Compound | cytotoxicity (signal decrease)
O=C(C[C@@H]1C[C@@H]2c3cc(NC(=O)c4ccc5c(c4)OCO5)ccc3O[C@@H]2[C@@H](CO)O1)NCc1ccc(Cl)cc1 | -20.7%
CC(C)NC(=O)Nc1ccc2c(c1)C(=O)N([C@@H](C)CO)C[C@H](C)[C@H](CN(C)S(=O)(=O)c1ccc(Cl)cc1)OCCCC[C@H](C)O2 | -22.1%
CCC(=O)N1CC[C@@H]2[C@@H](CO)N(C)c3ccc(-c4ccc(F)cc4)cc3[C@@H]21 | -22.3%
C[C@H]1CCCCO[C@@H](CN(C)C(=O)NC2CCCCC2)[C@@H](C)CN([C@@H](C)CO)C(=O)c2cc(NS(=O)(=O)c3ccc(Cl)cc3)ccc2O1 | -16.4%
COc1ccc(NC(=O)N2CC[C@@H]3[C@@H](CO)N(C)c4ccc(-c5cccc(F)c5)cc4[C@@H]32)cc1 | 1.1%
O=C(C1CCCC1)N1CCCCN2[C@@H](CO)[C@H](c3ccc(-c4cccc(F)c4)cc3)[C@@H]2C1 | 25.5%
CCC(=O)N(C)C[C@@H]1Oc2cc(C#CCN(C)C)ccc2S(=O)(=O)N([C@H](C)CO)C[C@H]1C | -1.94%
Cc1cc(C(=O)Nc2cccc3c2O[C@@H](CN(C)Cc2ccc(C(=O)Nc4ccccc4N)cc2)[C@H](C)CN([C@@H](C)CO)C3=O)n(C)n1 | 6%
CCCC#Cc1ccc([C@H]2[C@H](CO)N3CCCCN(C(=O)c4ccc5c(c4)OCO5)C[C@@H]23)cc1 | 35.2% (active)
Cc1ccc(S(=O)(=O)N(C)C[C@@H]2OCCCC[C@@H](C)Oc3ccc(NS(=O)(=O)c4ccc(F)cc4)cc3C(=O)N([C@H](C)CO)C[C@H]2C)cc1 | -0.859%
O=C(Cc1ccccc1)N1CC[C@H]2[C@H](CO)Nc3ccc(-c4ccccc4F)cc3[C@H]21 | -5.9%
C[C@H]1CCCCO[C@H](CN(C)Cc2ccccc2)[C@@H](C)CN([C@@H](C)CO)C(=O)c2cc(NC(=O)c3ccccc3)ccc2O1 | -15.3%
N#C[C@@H]1[C@@H](c2ccc(/C=C/c3ccccc3)cc2)[C@@H](CO)N1C(=O)C1CC1 | 23.9%
CS(=O)(=O)N1[C@@H](C#N)[C@H](c2ccc(C#CC3CCCCC3)cc2)[C@@H]1CO | 4.86%
CNC[C@@H]1Oc2cc(C#CCC3CCCC3)ccc2S(=O)(=O)N([C@H](C)CO)C[C@H]1C | -4.17%
C[C@@H]1CN([C@H](C)CO)C(=O)c2cc(NS(=O)(=O)c3cccs3)ccc2O[C@@H](C)CCCCO[C@H]1CN(C)Cc1ccc(C(F)(F)F)cc1 | 5.21%
CCCC#Cc1ccc2c(c1)O[C@@H](CN(C)C(=O)c1ccccc1F)[C@H](C)CN([C@H](C)CO)S2(=O)=O | 19.4%
COCC(=O)N1[C@H](CO)[C@@H](c2ccc(C#Cc3ccccc3F)cc2)[C@@H]1C#N | -6.81%
C[C@@H]1CN([C@H](C)CO)S(=O)(=O)c2ccc(-c3cccc(F)c3)cc2O[C@H]1CN(C)S(=O)(=O)c1ccc(F)cc1 | 54.4% (active)
